This is part of a sample that, as a whole, favours compounds with a hit. Of some 79,000 tested, about 15% had one in any assay. No stated cut-off is given here; in the data, active means growth inhibition above about 70%; inactive means the rest.
Experiments:
[1] = NCI Yeast Anticancer Drug Screen. Data for the rad50 strain (AID 155);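 further: 0% = growth of vehicle-only cultures of the same strain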; settings: S. cerevisiae rad50 strain growth inhibition; at 50.0 µM; hits give high values
How it was run: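 Compounds were tested on a yeast strain with an engineered DNA damage repair alteration; the reported value is growth inhibition normalised to vehicle treatment.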

[2] = NCI Yeast Anticancer Drug Screen. Data for the mec2-1 strain (AID 157); settings: S. cerevisiae mec2-1 strain, at 50.0 µM, hits give high values
How it was run: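 Growth inhibition is read against vehicle-treated controls after compound exposure of the mec2-1 yeast strain, which is defective in DNA damage repair or cell cycle control.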

[3] = NCI Yeast Anticancer Drug Screen. Data for the sgs1 mgt1 strain (AID 161);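 further: 0% = growth of cultures given vehicle only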; settings: S. cerevisiae sgs1 mgt1 strain, at 50.0 µM, hits give high values
How it was run: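 Percent growth inhibition was derived by comparing compound-exposed mutant yeast with vehicle-exposed cultures. The strain carries alterations in DNA damage repair.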

[4] = NCI Yeast Anticancer Drug Screen. Data for the cln2 rad14 strain (AID 165);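 further: 0% = growth equal to vehicle treated cultures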; settings: S. cerevisiae cln2 rad14 strain, at 50.0 µM, hits give high values
How it was run: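 Growth inhibition, relative to vehicle-treated controls, is the read-out. The test organism is a yeast strain with defined genetic alterations, cln2 rad14.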

[5] = NCI Yeast Anticancer Drug Screen. Data for the bub3 strain (AID 167); settings: S. cerevisiae bub3 mutant strain, at 50.0 µM, hits give high values
How it was run: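 Growth of a checkpoint-deficient yeast mutant is measured after compound exposure. Values represent inhibition relative to vehicle.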

[6] = NCI Yeast Anticancer Drug Screen. Data for the mlh1 rad18 strain (AID 175); settings: S. cerevisiae mlh1 rad18 strain growth inhibition; at 50.0 µM; hits give high values
How it was run: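 Cells of a genetically altered yeast strain, deficient in DNA damage repair, were treated with compound. Their growth was then compared with that of vehicle-treated cultures to give inhibition.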

Measured: growth inhibition

CCC1(CC)SCC(C)(O)NC1=O (stereo not drawn)
inactive: [1] 1.95% | [2] -12.5% | [3] -7.15% | [4] -35.4% | [5] -10.6% | [6] -4.75%

CNC1C(O)C(OC2C(N)CC(N)C(OC3OC(CN)C(O)C(O)C3O)C2O)OCC1(C)O (stereo not drawn)
inactive: [1] 27.1% | [2] -17.1% | [3] -12.7% | [4] 4.85% | [5] 9.9% | [6] 20.6%

CN(C)Cc1cn(C[Si](C)(C)C)c2ccccc12
inactive: [1] 18.6% | [2] -3.25% | [3] 7.7% | [4] 0.35% | [5] 3.75% | [6] 13.2%

CCOC(=O)c1c[nH]c2cc3c(cc2c1=O)CCS3
inactive: [1] -27.4% | [2] -57% | [3] -1.45% | [4] 3.95% | [5] 9% | [6] -7.35%

COC(=O)/C=C(\C(=O)OC)c1cc(C)c2cc(C(C)C)ccc(C)c1-2
inactive: [1] 4.25% | [2] -22.2% | [3] 13% | [4] 13.8% | [5] -7.5% | [6] 17.9%

CCC(CC)COC(=O)c1ccccc1C(=O)OCC(CC)CC
inactive: [1] -18.9% | [2] -33.3% | [3] -0.35% | [4] 3.6% | [5] -2.75% | [6] -16%

Cc1ccc(-c2cc(=O)c3cc(C)c(C)c(C(=O)O)c3o2)cc1C
inactive: [1] 11.6% | [2] 20.6% | [3] 30.5% | [4] 23.5% | [5] 6.25% | [6] 20.7%

NC(N)=NOCC(=O)O
inactive: [1] -7.2% | [2] -14.7% | [3] -8.85% | [4] -42.5% | [5] 3.95% | [6] -16.1%

N#Cc1ccccc1NC(=O)C(=O)C(C(=O)c1ccccc1-c1ccccc1)C1OC(=O)c2ccccc21 (stereo not drawn)
inactive: [1] 24.4% | [2] 5.25% | [3] 11.7% | [4] -43% | [5] 2.25% | [6] 0.95%

COc1cc2c(cc1OC)C(O)C(O)(CO)C(C(=O)O)C2c1cc(OC)c(OC)c(OC)c1 (stereo not drawn)
inactive: [1] 24.4% | [2] -10.3% | [3] 12.1% | [4] 18.2% | [5] 25.1% | [6] 22.7%

CNC(=S)NNC1=NCCCN1
inactive: [1] -48.5% | [2] -10.2% | [3] -25.9% | [4] 13.8% | [5] 9.75% | [6] -9.9%

CCC(C)OC(=Nc1ccccc1)c1ccccc1 (stereo not drawn)
inactive: [1] -4.05% | [2] 5.95% | [3] -4.5% | [4] 15.7% | [5] -6.7% | [6] 2.4%

CCN(CC)CCSC(=O)C(O)(c1ccccc1)c1cccc(C)c1 (stereo not drawn)
inactive: [1] 9.1% | [2] 10.1% | [3] -2.2% | [4] -11.9% | [5] -1.4% | [6] 10.6%

COc1cc([N+](=O)[O-])c2[nH]c(=O)ccc2c1
inactive: [1] -11.7% | [2] 19.7% | [3] -4.5% | [4] -7.2% | [5] -2.05% | [6] 3.45%

COC(=O)c1cc2ccccc2cc1Nc1ccc2ccccc2c1
inactive: [1] 2.25% | [2] 4.7% | [3] 5.25% | [4] -10.3% | [5] -0.7% | [6] 7.3%

O=C(CCCl)Nc1c(Cl)cccc1Cl
inactive: [1] 10.2% | [2] 11.7% | [3] 8.9% | [4] 18.6% | [5] 21.1% | [6] -3.65%

Cc1ccccc1C(OCCN(C)C)c1ccccc1 (stereo not drawn)
inactive: [1] -46.2% | [2] -44.8% | [3] -44% | [4] -6.65% | [5] -39% | [6] -28.1%

CC(=O)c1sc(-c2nc(C)c(C(=O)/C=C\c3ccc(/C=C\C(=O)c4sc(-c5nc(C)c(C(C)=O)s5)nc4C)cc3)s2)nc1C
inactive: [1] -19.3% | [2] -13.4% | [3] -8.7% | [4] -11.6% | [5] 3.95% | [6] -14.4%

Nc1ncc(Cl)cn1
inactive: [1] 19.6% | [2] -21.4% | [3] 8% | [4] -25.2% | [5] -22.3% | [6] -23.6%

Cc1cc(C)c2c(ccc3ccccc32)n1
inactive: [1] -43.9% | [2] -21.4% | [3] -23.4% | [4] -5.75% | [5] -19.9% | [6] -33.5%

CCCCC1(CCBr)C(=O)NC(=Nc2ccccc2)NC1=O (stereo not drawn)
inactive: [1] 1.85% | [2] -5.35% | [3] 10.3% | [4] -41.8% | [5] 2.95% | [6] -13.9%

O=c1/c(=C/c2ccc(Cl)cc2)sc2nc(-c3ccccc3)nn12
inactive: [1] 0.85% | [2] 7.75% | [3] 8.8% | [4] -6.75% | [5] -12.8% | [6] 23.6%

CN1C2CCC1/C(=C/c1cccc3c1OCO3)C(=O)/C2=C\c1cccc2c1OCO2
inactive: [1] 27.8% | [2] 19.8% | [3] 20.4% | [4] -52% | [5] 32.3% | [6] 27.1%

O=C(O)CCC(=O)Nc1cccc(C(F)(F)F)c1
inactive: [1] -5.9% | [2] 3.4% | [3] -3.15% | [4] -0.55% | [5] 15.2% | [6] 4.3%

CC(=O)N1CC/C(=C\c2ccccc2)C1=O
inactive: [1] -10.1% | [2] -7.25% | [3] -12.5% | [4] -6.85% | [5] 0.25% | [6] -3.2%

Cc1cc2ccccc2c[n+]1C1CCc2ccccc2C1=O (stereo not drawn)
inactive: [1] 7.1% | [2] 5.6% | [3] 30.6% | [4] 24% | [5] 3.4% | [6] 20.2%

NC(N)=NS(=O)(=O)c1ccc(N)cc1
inactive: [1] 45% | [2] 23.9% | [3] 26.4% | [4] 14.3% | [5] 13.3% | [6] 13%

OCc1nnn2c1CCC2
inactive: [1] 4.95% | [2] 0.05% | [3] -2.15% | [4] 11.4% | [5] 10.4% | [6] -6.25%

O=c1oc2ccccc2c2c1cnn2-c1ccccc1
inactive: [1] -12.7% | [2] -4% | [3] -7.85% | [4] -5.9% | [5] -21.7% | [6] -4.45%

O=C1S/C(=C2\C(=O)N(CN3CCCCC3)c3ccccc32)C(=O)N1CN1CCCCC1
inactive: [1] 26.6% | [2] -13.1% | [3] -3.85% | [4] 4.65% | [5] -1.1% | [6] 31.1%

c1ccc(C(c2cccc3c2ccc2ccccc23)C(c2ccccc2)c2cccc3c2ccc2ccccc23)cc1 (stereo not drawn)
inactive: [1] 4.75% | [2] -9.6% | [3] -33.3% | [4] -19.6% | [5] -22.4% | [6] -12.7%

CCOC(=O)C(=C/C=C/NCCc1c[nH]c2ccccc12)C(=O)OCC
inactive: [1] -23.1% | [2] -44.5% | [3] -20.8% | [4] -10.2% | [5] -15.2% | [6] -26.2%

CCCCOC(=O)c1cc(/C=C\c2ccccc2)on1
inactive: [1] -12.9% | [2] -2.45% | [3] 3.1% | [4] -69.6% | [5] 30.6% | [6] 9.25%

COc1ccc(-c2cc(-c3ccc(Cl)cc3)on2)cc1
inactive: [1] -15.1% | [2] 11.2% | [3] -4.55% | [4] -35.8% | [5] 10.6% | [6] -11.4%

N#Cc1ccc(Sc2ccccc2)cc1C#N
inactive: [1] 12.8% | [2] -8.7% | [3] 24.4% | [4] 10.2% | [5] 24.9% | [6] 0.6%

C=CCCCCCC(O)C(O)C/C=C\C/C=C\CC (stereo not drawn)
inactive: [1] 18.4% | [2] 4.6% | [3] 22.8% | [4] -1.35% | [5] 15.5% | [6] 27.2%

CCCCCCC(N)=O
inactive: [1] 8.1% | [2] 2.1% | [3] -4.05% | [4] -26.9% | [5] -6.45% | [6] 9.75%

Cn1c(=O)c2conc2n(-c2ccc(Cl)cc2)c1=O
inactive: [1] 11.2% | [2] -0.1% | [3] -12.2% | [4] -19.9% | [5] 2.55% | [6] -3.25%
